This is an account of results in PubChem BioAssay (NCI).

Compounds without any hit were thinned out: in the full panel of roughly 83,000, 20% have a hit.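 Each cell line was grown in a 96-well plate and treated with one concentration of compound for 48 hours. Values below 10 were considered active.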 Values without a mark were called inactive. Calls of active or inactive are those of the source.

This assay concerns MDA-MB-468 breast. Nature of the assay: NCI-60 one-dose screen, 48 h (100 = growth as untreated, 0 = no growth, -100 = all killed). The settings on record: 10 µM unless noted.
As to `CCCN(CCC)c1ccc(/C=C/c2ccc3cc(OCC)ccc3n2)cc1`, the growth is 74.1%.
For `Cc1ccc2c(C)c3c(ccc4ccccc43)c[n+]2c1` the value was -42.1% (active); for `CCN(CC)C(=O)C[N+](C)(C)CCOC(c1ccccc1)c1ccccc1`, 109%; for `COc1ccc(Cn2cc3c(c2-c2cc(OC)c(OC)c(OC)c2)CCc2c(CO)noc2-3)cc1`, -17.8% (active).
The figure for `O=c1c2cc(F)ccc2oc2c(NCCNCCO)nc3ccccc3c12` is -14.5% (active); for `CC1Cc2c(ncn3c(-c4ccc(F)cc4)nnc23)N(C)c2ccccc21` (stereo not given) it is 66%; for `COC(=O)c1nc(-c2ccc(C)cc2)oc1S(=O)(=O)c1ccc(Cl)cc1` it is 101%.
Consider `CCN1C(=O)N(CC)C2C1NN=c1s/c(=C\c3cccc([N+](=O)[O-])c3)c(=O)n12` (stereo not given), for which the growth is 3.95% (active).
For `C=CCC(O)C=C` (stereo not given) the value was 102%; for `C[C@H](Nc1ncnc2ccc(-c3cnc(Cl)c(NS(C)(=O)=O)c3)cc12)c1ccccc1`, -62.4% (active).
For `CCOC(=O)C1=NN(c2ccccc2)C(=O)/C1=C\N1C(=O)/C(=C/c2cccc(O)c2)SC1=S` the value was 106%.
The figure for `CS(=O)(=O)Nc1ccc(-c2nn(-c3ccc(S(C)(=O)=O)cc3)cc2/C=C/C(=O)c2ccc(NC(=O)CO[N+](=O)[O-])cc2)cc1` is 95%.
Consider `O=S(=O)(NC1c2ccccc2Oc2ccccc21)c1cc(Cl)ccc1Cl`, for which the growth is 78.9%.
For `CCN1C(=O)N(CC)C2Nn3c(s/c(=C\c4ccc(OC)cc4)c3=O)=NC21` (stereo not given) the value was 14.1%.
The figure for `Brc1ccc2[nH]cc(-c3cncn3CCc3ccccc3)c2c1` is 17.2%; for `[B-][N+](CC)(CC)c1ccccc1` it is 104%; for `COc1cc(C(C)(C)C)cc(OC)c1C(O)(c1c(OC)cc(C(C)(C)C)cc1OC)c1c(OC)cc(C(C)(C)C)cc1OC` it is -88.3% (active).
For `O=C1c2ccccc2C(=O)c2c(N=Nc3[nH]c(=S)[nH]c3O)cccc21` the value was -4.9% (active).
Turning to `C=C1C(=O)O[C@H]2[C@H]1CC/C(COC(=O)c1ccc(C#N)cc1)=C\CC[C@@]1(C)O[C@@H]21`, the growth is -17.2% (active).
The figure for `OC1CCc2c(-c3ccc4ncnc(N5CCc6cc(F)c(Cl)cc65)c4c3)cncc21` (stereo not given) is 9.18% (active); for `C=C1c2c(C)nn(-c3ccc(N)cc3)c2N(C)C23CC1C1(C)c4c(C)nn(-c5ccc(N)cc5)c4N(C)C(C)(CC12)C3` (stereo not given) it is 59.5%; for `COc1ccc(/C(=C\c2ccc3c(c2)OCO3)C(=O)Nc2nc3ccccc3s2)cc1` it is 114%.
For `CCOC(=O)c1ccc(NC2=CC(=O)C(C)=C(C)C2=O)cc1` the value was 13.8%.
The figure for `c1ccc2c(NCCCN3CCOCC3)c3oc4ccccc4c3nc2c1` is -53.6% (active); for `CN1c2ccccc2[C@]2(Cc3ccccc3)Cc3ccccc3N[C@H]12` it is 115%.
